Source: PubChem BioAssay (NCATS)
Several values for one entry are separate records, joined by “and”; a condition that tells them apart may be missing. Equal entries are not always repeated. Results filed as inconclusive are left out. A call without a number means that no potency is given here. Where a structure was tested more than once in an assay, its records may differ in their call. Activity calls are given as the source filed them. Unless noted, calls come from the whole dose curve; as a rule, active = well fitted curve in the direction sought with a large enough effect; inconclusive = small, poorly fitted or top-dose-only effect, or another doubt; inactive = no such curve, though single readings can be large; an effect the other way counts as inactive or inconclusive.

Legend:
[1] = target: Cytochrome P450 3A4 (Homo sapiens) (UniProt P08684); assay: qHTS Assay for Inhibitors and Substrates of Cytochrome P450 3A4 (AID 884); conditions: recombinant CYP3A4, Luciferin-PPXE luminescence; series mostly up to 57.1 µM; note: nearly all actives have a fitted effect of over 50% in size
Chain of Cytochrome P450 3A4 (Homo sapiens) (P08684 whole entry, looked up): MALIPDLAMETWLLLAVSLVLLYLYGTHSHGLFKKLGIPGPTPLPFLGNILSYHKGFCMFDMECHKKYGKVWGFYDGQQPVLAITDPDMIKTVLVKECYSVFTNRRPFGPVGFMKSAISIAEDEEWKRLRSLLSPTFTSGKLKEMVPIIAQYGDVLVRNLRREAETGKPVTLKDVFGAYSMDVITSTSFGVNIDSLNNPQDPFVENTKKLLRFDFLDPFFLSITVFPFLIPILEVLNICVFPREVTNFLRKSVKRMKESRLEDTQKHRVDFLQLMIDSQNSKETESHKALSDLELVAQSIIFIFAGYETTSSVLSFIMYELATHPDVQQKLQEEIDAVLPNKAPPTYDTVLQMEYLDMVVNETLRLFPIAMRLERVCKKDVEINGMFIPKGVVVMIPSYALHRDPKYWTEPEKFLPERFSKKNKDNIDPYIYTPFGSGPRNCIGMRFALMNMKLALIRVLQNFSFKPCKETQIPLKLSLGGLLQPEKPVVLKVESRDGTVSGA
Summary of the method: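 20 nM human CYP3A4 with 25 uM Luciferin-PPXE (at KM) in 200 mM KPO4, preincubated 10 min with compound; NADPH regeneration started a 60 min RT reaction. Luciferin detected by luminescence, normalized to 57 uM ketoconazole as full inhibition.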

[2] = MultiTox-Fluor Cytotoxicity Assay - LYMP1-001 - Live Cells (AID 947); conditions: LYMP1-001 lymphoblastoid cells, live-cell protease fluorescence viability; series mostly up to 92.2 µM
[3] = Cell Viability - LYMP2-009 (AID 968); conditions: LYMP2-009 lymphoblastoid cell viability; series mostly up to 92.2 µM; note: nearly all actives have a fitted effect of over 55% in size
[4] = Cell Viability - LYMP2-012 (AID 982); conditions: LYMP2-012 lymphoblastoid cell viability qHTS; series mostly up to 92.2 µM;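 note: cellular ATP by luciferase luminescence where a drop means cytotoxicity; cells exposed to compound for one day before reading; nearly all actives have a fitted effect of over 55% in size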
[5] = target: Estrogen receptor (Homo sapiens) (UniProt P03372); assay: qHTS assay for small molecule antagonists of estrogen receptor alpha signaling (AID 588513; active = well fitted curve in the direction sought with a large enough effect in the signal ratio, with a control signal flat, not every such curve was filed as active; the % refers to the signal ratio); conditions: ER-alpha-UAS-bla HEK293, beta-lactamase ratio, antagonist mode; series mostly up to 76.9 µM
Chain of Estrogen receptor (Homo sapiens) (P03372 whole entry, looked up): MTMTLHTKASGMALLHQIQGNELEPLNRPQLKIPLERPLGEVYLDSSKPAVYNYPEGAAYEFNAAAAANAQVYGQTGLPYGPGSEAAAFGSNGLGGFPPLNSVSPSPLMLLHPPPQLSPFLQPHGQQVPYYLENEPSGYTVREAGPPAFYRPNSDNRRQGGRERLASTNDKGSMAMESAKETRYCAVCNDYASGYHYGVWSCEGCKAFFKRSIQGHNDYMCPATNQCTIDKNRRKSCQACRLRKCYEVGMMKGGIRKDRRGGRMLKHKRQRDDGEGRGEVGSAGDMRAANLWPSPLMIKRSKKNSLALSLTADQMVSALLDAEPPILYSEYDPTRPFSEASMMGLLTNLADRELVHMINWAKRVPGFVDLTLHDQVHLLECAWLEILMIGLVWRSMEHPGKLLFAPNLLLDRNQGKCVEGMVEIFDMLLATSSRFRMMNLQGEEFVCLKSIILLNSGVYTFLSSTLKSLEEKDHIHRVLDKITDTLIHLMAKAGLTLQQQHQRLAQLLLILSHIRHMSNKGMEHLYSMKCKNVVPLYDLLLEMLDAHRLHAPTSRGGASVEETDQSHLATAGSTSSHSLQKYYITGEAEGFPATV
Summary of the method: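 Antagonist-mode qHTS in ER-alpha-UAS-bla HEK 293 cells: compound titration, 0.5nM estradiol for 18 h, CCF4 fluorescence, Hill-derived IC50.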

[6] = target: Estrogen receptor (Homo sapiens) (UniProt P03372); assay: qHTS assay for small molecule agonists of estrogen receptor alpha signaling (AID 588514; calls by dose curve; note: nearly all actives have a fitted effect of over 70% in size); conditions: ER-alpha-UAS-bla HEK293, beta-lactamase ratio, 18 h; series mostly up to 76.8 µM
Summary of the method: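 ER-alpha-UAS-bla GripTite HEK293 cells, 5000/well in 2% charcoal/dextran-stripped FBS medium, treated with compound titrations 18 h at 37 C. CCF4 beta-lactamase read by fluorescence after 2 h RT; normalised to 20 nM 17-beta-estradiol (100%) and DMSO (0%), Hill fit for EC50 and efficacy.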

[7] = target: Bile acid receptor (Homo sapiens) (UniProt Q96RI1); assay: qHTS assay for small molecule agonists of farnesoid X receptor signaling (AID 588527; calls by dose curve); conditions: HEK293T FXR-UAS-bla, beta-lactamase ratio, 16 h; stronger effect = higher value
Chain of Bile acid receptor (Homo sapiens) (Q96RI1 whole entry, looked up): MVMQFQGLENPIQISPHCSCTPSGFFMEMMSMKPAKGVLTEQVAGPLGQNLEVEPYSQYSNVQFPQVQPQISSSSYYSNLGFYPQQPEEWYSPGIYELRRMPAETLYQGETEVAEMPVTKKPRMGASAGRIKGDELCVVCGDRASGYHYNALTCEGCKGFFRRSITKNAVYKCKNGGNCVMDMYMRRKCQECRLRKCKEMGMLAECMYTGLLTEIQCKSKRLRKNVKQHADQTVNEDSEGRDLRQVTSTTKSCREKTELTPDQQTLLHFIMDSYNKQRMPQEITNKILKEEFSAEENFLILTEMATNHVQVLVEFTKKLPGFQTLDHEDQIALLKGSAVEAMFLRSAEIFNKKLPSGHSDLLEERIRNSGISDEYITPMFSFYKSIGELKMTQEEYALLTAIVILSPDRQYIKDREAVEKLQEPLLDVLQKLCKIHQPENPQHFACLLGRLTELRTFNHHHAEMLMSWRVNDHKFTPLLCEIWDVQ
Summary of the method: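 Agonist-mode beta-lactamase reporter in GeneBLAzer FXR-UAS-bla HEK293T cells, titration up to 92 uM, 16 h exposure at 37 C, CCF4 fluorescence. Response scaled to DMSO (0%) and 100 uM chenodeoxycholic acid (100%), then Hill-fitted for EC50 and efficacy.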

[8] = target: Glucocorticoid receptor (Homo sapiens) (UniProt P04150); assay: qHTS assay for small molecule agonists of glucocorticoid receptor signaling (AID 588532; active = well fitted curve in the direction sought with a large enough effect in the signal ratio, with a control signal flat; the % refers to the signal ratio); conditions: HeLa MMTV-bla, beta-lactamase ratio, agonist, 18 h; stronger effect = higher value; percent of dexamethasone control, DMSO zero
Chain of Glucocorticoid receptor (Homo sapiens) (P04150 whole entry, looked up): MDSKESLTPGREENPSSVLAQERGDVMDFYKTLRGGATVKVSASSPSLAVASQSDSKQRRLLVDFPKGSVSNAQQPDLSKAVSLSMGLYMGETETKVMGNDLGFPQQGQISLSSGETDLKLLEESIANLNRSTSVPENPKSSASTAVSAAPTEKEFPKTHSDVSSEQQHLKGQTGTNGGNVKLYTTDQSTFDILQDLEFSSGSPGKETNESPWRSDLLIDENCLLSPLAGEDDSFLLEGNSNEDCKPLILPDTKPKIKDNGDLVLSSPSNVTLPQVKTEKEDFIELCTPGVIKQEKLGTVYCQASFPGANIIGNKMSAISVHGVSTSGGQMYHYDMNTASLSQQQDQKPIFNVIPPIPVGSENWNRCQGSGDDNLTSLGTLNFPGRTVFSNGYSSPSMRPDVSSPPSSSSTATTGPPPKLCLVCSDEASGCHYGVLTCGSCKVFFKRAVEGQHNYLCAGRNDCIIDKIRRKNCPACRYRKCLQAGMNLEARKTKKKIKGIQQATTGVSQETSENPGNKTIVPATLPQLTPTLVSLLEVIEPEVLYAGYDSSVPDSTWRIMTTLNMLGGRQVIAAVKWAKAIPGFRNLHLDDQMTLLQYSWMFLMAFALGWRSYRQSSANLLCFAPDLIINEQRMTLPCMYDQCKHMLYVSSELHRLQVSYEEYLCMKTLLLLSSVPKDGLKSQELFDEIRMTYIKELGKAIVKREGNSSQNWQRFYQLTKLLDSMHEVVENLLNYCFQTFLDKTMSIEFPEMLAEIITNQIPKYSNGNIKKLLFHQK
Summary of the method: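 MMTV-bla HeLa, beta-lactamase reporter; medium with 1% charcoal/dextran-stripped FBS; cpds up to 92 uM, 18 h, 37 C; CCF4 readout 460/530 nm; Hill fit → EC50, efficacy vs 0.1 uM dexamethasone = 100%.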

[9] = target: Glucocorticoid receptor (Homo sapiens) (UniProt P04150); assay: qHTS assay for small molecule antagonists of glucocorticoid receptor signaling (AID 588533; active = well fitted inhibition curve with a large enough effect in the signal ratio, with a control signal flat, not every such curve was filed as active; the % refers to the signal ratio;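 note: cells stimulated with 2 nM dexamethasone as agonist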); conditions: HeLa MMTV-bla, GRE beta-lactamase ratio, antagonist mode, 18 h; series mostly up to 76.8 µM
Summary of the method: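 Antagonist-mode qHTS: compound titrations added to GRE-bla HeLa cells, then dexamethasone 2 nM final; 18 h, 37 C. CCF4 FRET fluorescence normalized to dexamethasone and DMSO; IC50 from Hill fit.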

[10] = target: Peroxisome proliferator-activated receptor gamma (Homo sapiens) (UniProt P37231); assay: qHTS assay for small molecule agonists of peroxisome proliferator-activated receptor gamma signaling (AID 588536; active = well fitted curve in the direction sought with a large enough effect in the signal ratio, with a control signal flat, not every such curve was filed as active; the % refers to the signal ratio); conditions: HEK293 PPARg-UAS-bla, beta-lactamase ratio, 16 h, percent of rosiglitazone response, DMSO as zero; series mostly up to 76.7 µM
Chain of Peroxisome proliferator-activated receptor gamma (Homo sapiens) (P37231 whole entry, looked up): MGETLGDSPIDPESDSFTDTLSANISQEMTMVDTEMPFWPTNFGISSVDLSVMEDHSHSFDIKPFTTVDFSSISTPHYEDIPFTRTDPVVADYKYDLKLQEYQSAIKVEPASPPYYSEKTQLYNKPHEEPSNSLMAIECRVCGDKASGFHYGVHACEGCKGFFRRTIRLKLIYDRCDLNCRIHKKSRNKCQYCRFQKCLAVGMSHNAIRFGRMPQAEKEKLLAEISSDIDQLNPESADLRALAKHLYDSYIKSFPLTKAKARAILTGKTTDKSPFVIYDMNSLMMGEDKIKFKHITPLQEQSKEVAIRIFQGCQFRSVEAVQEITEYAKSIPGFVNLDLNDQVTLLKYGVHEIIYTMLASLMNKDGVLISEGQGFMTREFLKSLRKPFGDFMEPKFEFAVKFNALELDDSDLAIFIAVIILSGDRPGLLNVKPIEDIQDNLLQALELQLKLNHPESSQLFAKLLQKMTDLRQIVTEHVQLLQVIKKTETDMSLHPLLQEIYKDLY
Summary of the method: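 Ratiometric blue/green fluorescence (405 nm excitation; 460 and 530 nm emission) from CCF4-loaded HEK293 reporter cells serves as signal. Exposure to test compounds lasts 16 h at 37 C in medium containing 1% charcoal/dextran-treated serum.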

[11] = target: Vitamin D3 receptor (Homo sapiens) (UniProt P11473); assay: qHTS assay for small molecule antagonists of vitamin D receptor signaling (AID 588541; calls by dose curve;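 note: receptor activated by calcitriol during compound treatment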); conditions: HEK293T VDR-UAS-bla, beta-lactamase ratio, antagonist mode; series mostly up to 76.7 µM
Chain of Vitamin D3 receptor (Homo sapiens) (P11473 whole entry, looked up): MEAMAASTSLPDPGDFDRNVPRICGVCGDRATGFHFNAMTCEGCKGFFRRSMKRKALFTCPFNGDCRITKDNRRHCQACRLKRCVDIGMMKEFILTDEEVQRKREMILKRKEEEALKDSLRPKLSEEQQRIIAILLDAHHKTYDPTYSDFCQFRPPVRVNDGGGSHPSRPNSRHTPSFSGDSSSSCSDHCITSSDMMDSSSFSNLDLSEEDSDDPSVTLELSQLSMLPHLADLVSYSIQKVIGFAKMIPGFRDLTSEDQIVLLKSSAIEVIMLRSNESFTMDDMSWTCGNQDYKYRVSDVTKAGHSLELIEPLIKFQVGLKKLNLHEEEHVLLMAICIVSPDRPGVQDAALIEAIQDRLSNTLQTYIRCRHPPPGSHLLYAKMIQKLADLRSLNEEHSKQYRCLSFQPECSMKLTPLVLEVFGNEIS
Summary of the method: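 VDR-UAS-bla HEK293T cells (2000/well, 2% charcoal-stripped FBS) were treated with titrated compounds plus 1-alpha,25-dihydroxyvitamin D3 (50 nM or 3 nM final) for 16 h at 37 C. CCF4 beta-lactamase fluorescence was read; Hill fits gave IC50.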

[12] = target: Vitamin D3 receptor (Homo sapiens) (UniProt P11473); assay: qHTS assay for small molecule agonists of vitamin D receptor signaling (AID 588543; calls by dose curve); conditions: HEK293T VDR-UAS-bla, beta-lactamase ratio, 16 h; series mostly up to 76.8 µM
Summary of the method: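 Measured: β-lactamase reporter activity (CCF4, 405 nm excitation, 460/530 nm emission) in HEK293T VDR-UAS-bla cells after 16 h compound exposure at 37 °C. Normalization against 50 nM 1α,25-dihydroxyvitamin D3 and DMSO; Hill-fit EC50.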

[13] = qHTS assay for small molecule agonists of the antioxidant response element (ARE) signaling pathway (AID 651741; active = well fitted activation curve with a large enough effect in the signal ratio; the % refers to the signal ratio; note: potency is the fitted concentration of half-maximal effect); conditions: HepG2 ARE-bla reporter, beta-lactamase FRET ratio, 16 h; series mostly up to 96 µM
Summary of the method: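 Compounds in DMSO are pinned onto HepG2 ARE-bla cells (2,000/well) that were preincubated 5 h; plates stay 16 h at 37 C, then beta-lactamase activity is detected with LiveBLAzer B/G substrate by fluorescence.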

[14] = qHTS assay for small molecule activators of the p53 signaling pathway (AID 651743; active = well fitted activation curve with a large enough effect in the signal ratio, not every such curve was filed as active; the % refers to the signal ratio); conditions: HCT-116 p53RE-bla, beta-lactamase FRET ratio, 16 h; activation: stronger effect = higher value
Summary of the method: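 Cell-based beta-lactamase reporter (p53 response elements, HCT-116 background). After a 5-hour preincubation, cells received compound for 16 hours at 37 C; substrate development ran 2 hours at room temperature.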

[15] = qHTS assay for small molecule activators of the nuclear factor-kappa B (NF-kB) signaling pathway (AID 651749; active = well fitted activation curve with a large enough effect in the signal ratio; the % refers to the signal ratio); conditions: NF-kB-bla ME-180 cells, beta-lactamase FRET ratio, 16 h; activation: stronger effect = higher value
Summary of the method: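 Screening used 2,000 ME-180 reporter cells per well exposed to pinned compound (23 nL) or DMSO; after 16 hr at 37C, beta-lactamase expression under NF-kB control was assessed through FRET.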

[16] = target: Nuclear receptor ROR-gamma (Homo sapiens) (UniProt P51449); assay: qHTS assay for small molecule antagonists of the retinoid-related orphan receptor gamma (ROR-gamma) signaling pathway (AID 651802); conditions: ROR-gamma antagonist cell reporter assay; series mostly up to 92.2 µM;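 note: luciferase reporter luminescence driven by ROR response element; nearly all actives have a fitted effect of over 60% in size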
Chain of Nuclear receptor ROR-gamma (Homo sapiens) (P51449 whole entry, looked up): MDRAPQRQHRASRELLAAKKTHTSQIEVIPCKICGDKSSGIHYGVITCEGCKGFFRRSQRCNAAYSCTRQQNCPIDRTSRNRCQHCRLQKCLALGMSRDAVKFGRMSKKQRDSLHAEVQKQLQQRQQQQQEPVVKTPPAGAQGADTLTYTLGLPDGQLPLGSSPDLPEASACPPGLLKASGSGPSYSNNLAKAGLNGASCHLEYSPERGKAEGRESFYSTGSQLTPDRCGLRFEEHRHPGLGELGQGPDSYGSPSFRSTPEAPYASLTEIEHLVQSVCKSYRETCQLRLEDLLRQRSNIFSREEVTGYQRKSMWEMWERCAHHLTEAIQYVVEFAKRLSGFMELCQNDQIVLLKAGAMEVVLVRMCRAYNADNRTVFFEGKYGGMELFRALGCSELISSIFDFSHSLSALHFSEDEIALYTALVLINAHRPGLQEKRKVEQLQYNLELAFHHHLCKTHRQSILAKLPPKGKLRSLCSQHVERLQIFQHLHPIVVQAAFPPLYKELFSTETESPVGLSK
Summary of the method: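 CHO cells with TET-inducible ROR-gamma and RORE-luciferase reporter, dosed then doxycycline-induced. After 16 h at 37C, One-Glo luminescence read; decreased signal indicates antagonism.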

[17] = qHTS assay for small molecule antagonists of the retinoid-related orphan receptor gamma (ROR-gamma) signaling pathway - cell viability counter screen (AID 720652; active = well fitted curve in the direction sought with a large enough effect in the repeat runs; an effect the other way counts as inactive or inconclusive;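 note: compound exposure lasted 16 hr before ATP read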); conditions: RORgamma reporter cell line viability counter screen; series mostly up to 92.2 µM
Summary of the method: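 CHO cells carrying TET-inducible ROR and RORE-luciferase reporter, plated 5 hr, then dosed with compound plus doxycycline. After 16 hr at 37 C, viability read as intracellular ATP by CellTiter-Glo luminescence.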

[18] = target: Nuclear receptor subfamily 1 group I member 2 (Rattus norvegicus) (UniProt Q9R1A7); assay: qHTS assay for small molecule activators of the rat pregnane X receptor (rPXR) signaling pathway (AID 651751; call rule not given here); conditions: rPXR reporter cells, luciferase (One-Glo), 24 h
Chain of Nuclear receptor subfamily 1 group I member 2 (Rattus norvegicus) (Q9R1A7 whole entry, looked up): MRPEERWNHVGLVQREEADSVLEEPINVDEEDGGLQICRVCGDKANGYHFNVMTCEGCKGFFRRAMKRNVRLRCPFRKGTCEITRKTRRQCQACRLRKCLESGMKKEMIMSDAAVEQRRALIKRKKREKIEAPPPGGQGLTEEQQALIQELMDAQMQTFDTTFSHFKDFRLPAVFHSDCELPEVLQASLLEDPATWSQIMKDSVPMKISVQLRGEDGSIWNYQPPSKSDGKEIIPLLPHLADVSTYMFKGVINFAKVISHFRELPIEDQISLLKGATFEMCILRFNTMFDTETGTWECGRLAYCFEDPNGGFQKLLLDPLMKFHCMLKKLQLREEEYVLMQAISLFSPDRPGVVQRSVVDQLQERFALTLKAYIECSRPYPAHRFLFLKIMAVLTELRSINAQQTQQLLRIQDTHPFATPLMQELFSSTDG

[19] = qHTS assay for small molecule activators of the human pregnane X receptor (PXR) signaling pathway (AID 720659; call rule not given here); conditions: DPX-2 HepG2 CYP3A4-luciferase, 24 h; series mostly up to 92.3 µM
[20] = Cell Viability - LYMP2-004 (AID 966); conditions: LYMP2-004 lymphoblastoid cell viability, qHTS; series mostly up to 92.2 µM; note: nearly all actives have a fitted effect of over 65% in size
Summary of the method: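 Lymphoblastoid LYMP2-004 cells, 2500 per well, were preincubated for 5 hr and then treated with compound for 24 h at 37 C in complete medium. Viability was read as cellular ATP by CellTiter-Glo luminescence, and AC50 values were taken from Hill fits to concentration-response data.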

Structure (SMILES)	Potency [1]	Potency [2]	Potency [3]	Potency [4]	Potency [5]	Potency [6]	activation [7]	activation [8]	Potency [9]	outcome [10]	outcome [11]	outcome [12]	Potency [13]	activation [14]	activation [15]	Potency [16]	Potency [17]	max response [18]	outcome [19]	Potency [20]
CCCSC(=O)Cl	inactive	inactive	inactive	inactive	inactive	inactive	0.0371% (inactive)	2.44% (inactive)	inactive	inactive	inactive	inactive	inactive	-3.85% (inactive)	-0.498% (inactive)	inactive	inactive	-3.99% (inactive)	inactive	
CC(C)Nc1nc(Cl)nc(NC(C)C)n1	inactive					inactive				inactive	inactive	inactive		-2.19% (inactive)				-1.62% (inactive)		
CC(C)(C)OOC(C)(C)C	inactive	inactive	inactive	inactive	inactive	inactive	-0.0913% (inactive)	-1.7% (inactive)	inactive	inactive			inactive	-4.97% (inactive)	1.21% (inactive)	inactive	inactive	2.42% (inactive)	inactive	inactive
c1ccc(-c2ccccc2)cc1	inactive		inactive	inactive	inactive	inactive	-2.99% (inactive) and -4% (inactive)	-0.478% (inactive) and -3.49% (inactive)	inactive	inactive			inactive and 54.5 µM (active)	2.71% (inactive) and -2.97% (inactive)	0.41% (inactive) and 0.224% (inactive)	inactive	inactive			inactive
C=CCOC(=O)c1ccccc1N	inactive	inactive	inactive	inactive	inactive	inactive		3.1% (inactive)	inactive	inactive	inactive	inactive				inactive	inactive	4.98% (inactive)	inactive	inactive
Nc1ccc(Br)cc1	inactive	inactive	inactive	inactive	inactive	inactive	0.791% (inactive)	-2.07% (inactive)	inactive					-1.91% (inactive)	-0.0985% (inactive)	inactive	inactive	-3.71% (inactive)	inactive	inactive
O=C=NC1CCCCC1		inactive	inactive	inactive	inactive	inactive	-4.4% (inactive) and -2.88% (inactive)	10.3% (inactive)	inactive	inactive	inactive	inactive	inactive	-1.8% (inactive) and -1.61% (inactive)		inactive	inactive		inactive	inactive
c1ccc2c(c1)CCCC2	inactive	inactive	inactive	inactive	inactive	inactive	-2.64% (inactive)	3.9% (inactive)	inactive	inactive	inactive	inactive	inactive	2.11% (inactive)	-0.796% (inactive)	inactive	inactive	-0.477% (inactive)	inactive	inactive
COC[C@]12CN(C=O)C3C4C(OC)C1[C@@]3(C1CC3(O)C(OC)C(O)C4(OC(C)=O)C1C3OC(=O)c1ccccc1)[C@@H](OC)CC2O (stereo partly drawn)	inactive																			
CCOP(=S)(OCC)SCSC(C)(C)C	inactive	inactive	inactive	inactive	inactive	inactive				inactive	inactive	inactive	inactive	3.78% (inactive) and -1.22% (inactive)			inactive	3.05% (inactive) and 5.9% (inactive)		inactive
C=C(Cl)Cl	inactive	inactive	inactive	inactive	inactive	inactive		-1.7% (inactive)		inactive			inactive	-1.18% (inactive)		inactive	inactive	-3.03% (inactive)	inactive	inactive
